Hit rate of the full screen: of about 310,000 compounds, about 1,200 (0.39%) were called active. Only a sample is shown. Measured potencies and affinities stand elsewhere. Values without a mark were called inactive. How the calls were made is not given here.
The molecules below were run against Large T antigen (Simian virus 40) (UniProt P03070) (assay: TAg ATPase/helicase activity blockers – biochemical (AID 1903)). Conditions: SV40 large T antigen ATPase/helicase inhibition assay; at 20 µM; stronger effect = higher value.
Large T antigen (Simian virus 40), sequence (P03070 whole entry, looked up): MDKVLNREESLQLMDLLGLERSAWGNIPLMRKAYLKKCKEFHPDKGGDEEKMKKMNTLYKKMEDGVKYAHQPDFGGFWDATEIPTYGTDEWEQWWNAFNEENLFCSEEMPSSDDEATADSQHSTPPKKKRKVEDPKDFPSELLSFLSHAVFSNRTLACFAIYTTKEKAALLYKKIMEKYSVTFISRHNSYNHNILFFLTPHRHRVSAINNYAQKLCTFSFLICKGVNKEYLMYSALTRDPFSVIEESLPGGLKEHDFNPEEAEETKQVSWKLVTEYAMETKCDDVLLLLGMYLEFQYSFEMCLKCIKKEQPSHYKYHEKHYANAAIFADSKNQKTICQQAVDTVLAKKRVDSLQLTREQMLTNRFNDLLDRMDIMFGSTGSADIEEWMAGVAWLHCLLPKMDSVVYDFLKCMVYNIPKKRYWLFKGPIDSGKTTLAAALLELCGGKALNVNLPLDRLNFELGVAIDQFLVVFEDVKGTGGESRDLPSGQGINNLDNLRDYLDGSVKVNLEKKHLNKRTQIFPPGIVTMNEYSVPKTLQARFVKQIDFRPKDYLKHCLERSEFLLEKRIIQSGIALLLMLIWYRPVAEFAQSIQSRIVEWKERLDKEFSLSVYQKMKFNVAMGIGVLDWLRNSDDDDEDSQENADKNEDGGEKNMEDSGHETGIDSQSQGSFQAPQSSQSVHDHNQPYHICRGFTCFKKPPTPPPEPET
`COc1cc(/C=C2/NC(=O)N(CC(=O)Nc3cccc(C)c3)C2=O)ccc1OCC(N)=O` showed an inhibition of 6.55%.
`CCOC(=O)c1[nH]c2ccccc2c1NC(=S)Nc1ccccc1C` gave an inhibition of 35.3%.
Work on `CCOC(=O)c1[nH]c2ccccc2c1N=CN(CC)CC` yielded an inhibition of 13.2%.
`CCCn1c(SCc2nc(N)nc(N3CCCCC3)n2)nc2c1c(=O)n(C)c(=O)n2C` was tested, and the inhibition was 27.3%.
`CC1=NOC(=O)/C1=C\c1ccc(-c2cccc(Cl)c2)o1` gave an inhibition of 2.49%.
Molecule `O=C(O)c1cc(-c2ccc(/C=C3\NC(=O)N(c4ccccc4)C3=O)o2)ccc1Cl` has an inhibition of 22.8%.
In the case of `CC1=NOC(=O)/C1=C\c1ccc(-c2ccc(Br)cc2C(=O)O)o1`, the inhibition is reported as 37.7%.
In the case of `CC1=NOC(=O)/C1=C/c1ccc(-c2ccc(Cl)cc2)o1`, the inhibition is reported as 29.9%.
`CC(C)N1C(=O)S/C(=C\c2ccc(-c3ccc(Cl)c(C(=O)O)c3)o2)C1=O` was tested, and the inhibition was 31%.
For `CC1=NOC(=O)/C1=C\c1ccc(-c2ccc(Br)cc2)o1`, the inhibition was 11.9%.
Work on `Cc1ccc(NCC(=O)Nc2cccc(F)c2)cc1S(=O)(=O)N1CCCCCC1` yielded an inhibition of 30.7%.
For `O=C(Cc1cccs1)Nc1nnc(SCc2ccc(C(F)(F)F)cc2)s1`, the inhibition was 21%.
`O=C(c1cnn2c(C(F)(F)F)cc(-c3ccccc3)nc12)N1CCOCC1` gave an inhibition of 2.03%.
In the case of `CN(/N=C/Cc1nnnn1-c1ccc(Cl)cc1)c1ccccc1`, the inhibition is reported as 12.9%.
Molecule `Fc1ccc2c(c1)C(c1ccncc1)=NNC(c1ccc(Cl)cc1)=N2` has an inhibition of -2.03%.
With `CCOc1ccc(S(=O)(=O)NCCC(=O)NC2CCCCC2)cc1` the inhibition was 6.66%.
Work on `CCC(C)CCN1C(N(C)C)=NC[C@@H]1CC(C)C` (stereo not given in full) yielded an inhibition of -8.26%.
For `COc1cc(OC)c(NS(=O)(=O)c2ccc(Cl)c(C(=O)OC(C)C(=O)N3CCCC3)c2)cc1Cl` (stereo not given), the inhibition was 0.34%.
Work on `NS(=O)(=O)c1ccc(N/N=C/c2ccc(O)cc2O)c([N+](=O)[O-])c1` yielded an inhibition of 14.4%.
`NS(=O)(=O)c1ccc(N/N=C/c2ccccn2)c([N+](=O)[O-])c1` was tested, and the inhibition was 9%.
`O=C(CCC1COc2ccccc2O1)NCc1ccco1` (stereo not given) showed an inhibition of 9.35%.
With `CC(=O)c1cc2cc(O)ccc2o1` the inhibition was 3.38%.
`Cc1cc(=O)c2c(O)c(O)ccc2o1` was tested, and the inhibition was 27.4%.
Work on `O=C(CCNC(=O)C1CCN(S(=O)(=O)c2ccccc2)CC1)NCc1ccncc1` yielded an inhibition of 18.3%.
In the case of `CCCCCCn1c(N(CC)CC)nc2c1c(=O)[nH]c(=O)n2C`, the inhibition is reported as 19.9%.
`Oc1c(Br)cc(/C=N/Nc2ccc(Cl)nn2)cc1Br` was tested, and the inhibition was 31.9%.
In the case of `O=C(O)c1ccc(/C=N/Nc2ccc(C(F)(F)F)cn2)cc1`, the inhibition is reported as 4.16%.
Molecule `Oc1ccc(/C=N/Nc2ccc(C(F)(F)F)cn2)cc1` has an inhibition of 35.9%.
`Oc1cccc(/C=N/Nc2ccc(Cl)nn2)c1` was tested, and the inhibition was 1.08%.
In the case of `CCOC(=O)C1CCCN(c2c(N3CCC(N4CCCCC4)CC3)c(=O)c2=O)C1` (stereo not given), the inhibition is reported as 0.55%.
Molecule `CN1CCN(S(=O)(=O)c2cccc(C(=O)Nc3ccccc3N3CCOCC3)c2)CC1` has an inhibition of 8.67%.
Molecule `CCC(C)NC(=O)CN(c1ccc(Cl)c(Cl)c1)S(C)(=O)=O` (stereo not given) has an inhibition of 2.27%.
Work on `COc1cccc(OC)c1C(=O)NNS(=O)(=O)c1ccc2ccccc2c1` yielded an inhibition of 4.3%.
For `O=[N+]([O-])c1ccc(CSc2nc3ccccc3o2)cc1`, the inhibition was 1.36%.
Molecule `O=[N+]([O-])c1ccc(Cl)cc1Sc1nc2ccccc2o1` has an inhibition of 3.7%.
In the case of `Cc1nc(CCNC(=O)CC2C(=O)NCCN2CC(C)(C)C)nc2c1CCC2` (stereo not given), the inhibition is reported as 17.9%.
Molecule `CC(=O)N1CCN(S(=O)(=O)c2cccc(C(=O)Nc3ccc(C)cn3)c2)CC1` has an inhibition of 10.6%.
Work on `Cc1c(O)ccc2c(CN3CCN(Cc4ccccc4)CC3)cc(=O)oc12` yielded an inhibition of 20.2%.
`O=c1cc(CN2CCOCC2)c2ccc(O)c(O)c2o1` gave an inhibition of 31.2%.
Work on `COc1ccc(OC)c(C(=O)c2coc3ccc(O)c(CN(C)C)c23)c1` yielded an inhibition of 7.95%.
Work on `CCCc1cc(N2CCN(C(=O)c3ccco3)CC2)n2c(nc3ccccc32)c1C#N` yielded an inhibition of 14.7%.
Molecule `Cc1ccc(S(=O)(=O)Nc2ccc(N3CCN(C)CC3)nc2)cc1` has an inhibition of 15.7%.
In the case of `COc1ccc2c(OC)c3ccoc3nc2c1OC`, the inhibition is reported as 6.26%.
Work on `COc1cc2nc3occc3c(OC)c2cc1OC` yielded an inhibition of 19.9%.
In the case of `CCn1nc(C)c(CN2CCCCC2C(=O)Nc2ccc(Oc3cccnc3)cc2)c1C` (stereo not given), the inhibition is reported as 13.5%.
In the case of `CC(Oc1ccc2ccc(=O)oc2c1)C(=O)N1CCOCC1` (stereo not given), the inhibition is reported as 29.2%.
`O=Nc1c(O)[nH]c2ccc(F)cc12` was tested, and the inhibition was 3.33%.
`Cc1ccc2[nH]c(O)c(N=O)c2c1` showed an inhibition of 1.83%.
With `Cn1c(=O)c2sccc2n2c(CCCC(=O)N3CCCCC3)nnc12` the inhibition was 7.77%.
Molecule `CN1c2cccc3cccc(c23)N(C)C1(C)C` has an inhibition of 23%.
Work on `CN1C(=O)N(C)c2ccc(C=O)c3cccc1c23` yielded an inhibition of 1.16%.
Work on `COc1ccc(NC(=O)c2ccc(N3CCOCC3)nc2)cc1` yielded an inhibition of 6.11%.
`COc1ccc(NC(=O)CCN2CCN(S(=O)(=O)c3ccc(C(C)C)cc3)CC2)cc1` was tested, and the inhibition was 14.9%.
Work on `O=C(CCN1CCN(c2ccccn2)CC1)Nc1ccc(F)cc1` yielded an inhibition of 2.77%.
Work on `CC(=O)Nc1ccc(NC(=O)CN2CCN(c3ccccn3)CC2)cc1` yielded an inhibition of 0.46%.
`Cc1ccc(C(=O)Nc2ccc(N3CCOCC3)nc2)cc1` was tested, and the inhibition was 1.46%.
Molecule `COc1ccc(NC(=O)CCN2CCN(S(=O)(=O)c3ccc(OC)cc3)CC2)cc1` has an inhibition of 6.07%.
In the case of `CCN(CC)CCn1c2c(c(SCC(=O)Nc3ccc4c(c3)OCO4)nc1=O)CCC2`, the inhibition is reported as 8.82%.
`O=C(O)C1=C[C@H](c2ccc3c(c2)OCO3)C[C@H](OCc2ccc(CO)cc2)O1` was tested, and the inhibition was 9.17%.
`COc1ccccc1-c1cc(C(F)(F)F)nc(S(=O)(=O)CCCC(=O)NCc2ccc(F)cc2)n1` gave an inhibition of 23.6%.
`CCOc1ccc(C(=O)CCc2nc3ccccc3s2)cc1` gave an inhibition of 17.3%.
Work on `CCOC(=O)/C(C#N)=C/c1c(N2CCN(c3ccccc3)CC2)nc2c(C)cccn2c1=O` yielded an inhibition of 2.5%.
For `COc1cc(Cl)c(C)cc1Nc1ncccn1`, the inhibition was 5.51%.
With `CCCCCNC(=O)Cn1c(=O)c2c(ncn2CC(C)C)n(Cc2ccccc2)c1=O` the inhibition was 9.03%.
Work on `O=C(CSc1nnc(NC(=O)c2c(F)cccc2F)s1)NCc1ccccc1` yielded an inhibition of 9.61%.
With `COCCn1c(=O)[nH]c2cc(C(=O)NCCN3CCN(c4ccccc4)CC3)ccc2c1=O` the inhibition was 0.98%.
`O=S(=O)(Nc1nc2c(s1)CCCC2)c1ccc2ccccc2c1` showed an inhibition of 21.8%.
Molecule `Nc1nc2cc(S(=O)(=O)NC3=NCCCCC3)ccc2s1` has an inhibition of 37.1%.
`CCc1ccc(C(=O)OCC(=O)Nc2cccc(S(=O)(=O)NC3=NCCCCC3)c2)cc1` was tested, and the inhibition was 23%.
For `O=S(=O)(NC1=NCCCCC1)c1ccc2ccccc2c1`, the inhibition was 7.96%.
`CC1CC(=O)C2=C(C1)Nc1ccccc1N(C(=O)COc1ccccc1)C2c1ccco1` (stereo not given) showed an inhibition of 5.78%.
With `CCN(CC)Cc1c(O)ccc2c(=O)c(Oc3ccccc3OC)c(C)oc12` the inhibition was 13.5%.
`Cc1c(-c2ccc(F)cc2)[n+](=O)c(-c2ccc(F)cc2)c(C)n1[O-]` showed an inhibition of 17.5%.
Work on `CC(C)(C)c1ccc(C(=O)NNC(=S)NCc2ccco2)cc1` yielded an inhibition of 12.7%.
`Cc1ccccc1Nc1c(-c2cccnc2)nc2ccccn12` was tested, and the inhibition was 11.7%.
`c1ccc(-c2nc3ccccn3c2NC2CCCC2)nc1` was tested, and the inhibition was 35%.
Molecule `Cc1ccc2nc(-c3ccncc3)c(NC3CCCC3)n2c1` has an inhibition of 11.4%.
For `Cc1ccc2nc(-c3ccccn3)c(Nc3ccccc3C)n2c1`, the inhibition was 16.6%.
`CCCCCCC(=O)Oc1cccc(N2C(=O)C3CCCCC3C2=O)c1` (stereo not given) showed an inhibition of 4.91%.
For `CCOC(=O)N1CCN(S(=O)(=O)c2ccc(OCC(=O)OC)c(Cl)c2)CC1`, the inhibition was -13.8%.
Molecule `N#C/C(=C\c1ccc2c(c1)OCO2)C(=O)NCc1ccco1` has an inhibition of 6.96%.
For `CC(c1ccccc1)N1CCC(CNC(=S)Nc2cccc(Cl)c2)C1` (stereo not given), the inhibition was 16.7%.
`CC1OC(OC2C(Oc3c(-c4ccc(O)cc4)oc4cc(O)cc(O)c4c3=O)OC(COC3O[C@@H](C)[C@H](O)[C@@H](O)C3O)C(O)C2O)C(O)C(O)C1O` (stereo not given in full) showed an inhibition of 3.2%.
In the case of `O=c1c(O[C@@H]2O[C@H](CO)[C@H](O)[C@H](O)[C@H]2O)c(-c2ccc(O)c(O)c2)oc2cc(O)cc(O)c12`, the inhibition is reported as -2.68%.
For `O=c1c(O[C@@H]2O[C@H](CO)[C@@H](O)[C@H](O)[C@H]2O)c(-c2ccc(O)c(O)c2)oc2cc(O)cc(O)c12`, the inhibition was 2.85%.
`O=c1c(OC2OC(CO)C(O)C(O)C2OC2OC(CO)C(O)C(O)C2OC2OC(CO)C(O)C(O)C2O)c(-c2ccc(O)c(O)c2)oc2cc(O)cc(O)c12` (stereo not given) showed an inhibition of 7.41%.
`C[C@@H]1O[C@@H](OC[C@H]2O[C@@H](Oc3c(-c4ccc(O)c(O)c4)oc4cc(O)cc(O)c4c3=O)[C@H](O)[C@@H](O)[C@@H]2O)[C@H](O)[C@H](O)[C@H]1O` was tested, and the inhibition was 5.24%.
With `C[C@@H]1O[C@@H](OC[C@H]2O[C@@H](Oc3c(-c4ccc(O)cc4)oc4cc(O)cc(O)c4c3=O)[C@H](O)[C@@H](O)[C@@H]2O)[C@H](O)[C@H](O)[C@H]1O` the inhibition was 10%.
`CC(=O)N/C(=C\c1ccc(F)cc1)C(=O)NC(C(=O)O)C(C)C` (stereo not given) showed an inhibition of 0.16%.
`O=c1cc(O)nc(SCc2ccccc2)n1-c1ccc(Cl)cc1` was tested, and the inhibition was 7.14%.

Reference: PubChem BioAssay AID1903 (Southern Research Specialized Biocontainment Screening …, 2009)
